These compounds were tested against Cyclin-dependent kinase 2/cyclin A (Homo sapiens) (UniProt P24941+P20248+P78396). Conditions: at 10 µM.

Row | Structure (SMILES) | residual activity [%]
1 | CC[n+]1c(/C=C/N(C)c2ccccc2)n(-c2ccccc2)c2ccc(-c3nc4ccccc4s3)cc21 | 85
2 | CCC(=O)Nc1ccc2ncnc(Nc3cccc(Br)c3)c2c1 | 101
3 | COc1cc2ncnc(Nc3ccc(O)c(Br)c3)c2cc1OC | 42
4 | O=C1NC(=O)c2c1c1c3ccccc3[nH]c1c1[nH]c3cc(Br)ccc3c21 | 82
5 | Nc1ccc2ncnc(NCCc3ccc(Oc4ccccc4)cc3)c2c1 | 80
6 | Cc1cc(Nc2nc(-c3ccccc3)nc3ccccc23)n[nH]1 | 25
7 | c1ccc(-c2n[nH]c3c2oc2ccccc23)cc1 | 64
8 | CN(C)CCCn1cc(C2=C(c3c[nH]c4ccccc34)C(=O)NC2=O)c2ccccc21 | 38
9 | Oc1c2ccccc2c2c3c(cccc13)N=N2 | 36
10 | CC(=O)c1ccc(N2CCOCC2)cc1O | 88
11 | CCN(CC)C(=O)c1ccc(Nc2nc(OCC3CCCCC3)c3nc[nH]c3n2)cc1 | 9
12 | N#Cc1cnc2cnc(NCc3cccnc3)cc2c1Nc1ccc(F)c(Cl)c1 | 91
13 | Nc1nc(Nc2ccc(S(N)(=O)=O)cc2)nn1C(=S)Nc1c(F)cccc1F | -1
14 | Oc1ccc(Nc2nc(-c3ccc(Cl)cc3)cs2)cc1 | 78
15 | CNc1cc2c(Nc3cccc(Br)c3)ncnc2cn1 | 94
16 | COc1cc2ncnc(Nc3ccc(Oc4ccccc4)cc3)c2cc1OC | 101
17 | O=C(O)c1ccc2c3c1cccc3c(=O)n1c3ccccc3nc21 | 41
18 | Cc1nc2cc3nc(-c4cccs4)cnc3cc2n1C | 91
19 | c1ccc2c(-c3ccncc3)c[nH]c2c1 | 83
